Assay results: PubChem BioAssay
Active and inactive are the calls of the source. Unless noted, how the calls were made is not given here.

Columns and labels:
[1] = test system: Wnt5a (protein binding on small-molecule microarray); test: Wnt5a binders on small-molecule microarray, primary screen, biophysical, 635/667 nm fluorescence (AID 1142); details: 635 nm fluorescence, higher = more signal;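 further: fluorescence read at 667 nm with signal to noise per printed feature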
[2] = cell viability in Huh7 cells, primary screen, cytotoxicity control for HCV replication inhibitor project, CellTiter-Glo luminescence, basal, 48 h (AID 1143); details: Huh7 HCV replicon, higher = more signal, called active from +8 up or from −8 down;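 further: Huh7 hepatoma cells carrying a hepatitis C replication reporter with no stimulus; test concentration not given here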
[3] = P. aeruginosa biofilm formation inhibitors, primary screen, PAO1 strain, BacTiter-Glo luminescence, LB-PBS (AID 1144); details: 12 h, higher = more signal
[4] = CREB reporter modulators without forskolin, primary screen, cell-based, PC12, CRE-LacZ reporter, unstimulated (AID 1145); details: no forskolin, luminescence, 4.5 h, higher = more signal, called active from +8 up or from −8 down
[5] = CREB reporter modulators under forskolin, primary screen, cell-based, PC12, CRE-LacZ reporter, forskolin-stimulated (AID 1146); details: luminescence, 4.5 h, higher = more signal, called active from +8 up or from −8 down;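 further: PC12 cells with 6xCRE LacZ reporter stimulated by forskolin 10 µM; beta-galactosidase reporter signal reflecting CREB driven transcription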
[6] = biological target: Streptavidin (Streptomyces avidinii) (UniProt P22629); test: streptavidin binders on small-molecule microarray, primary screen, artefact control for SMM compound annotation, biophysical, 635/667 nm fluorescence (AID 1147); details: streptavidin binding, higher = more signal;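 further: signal reflects streptavidin binding to arrayed compounds as a control protein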
[7] = small-molecule binders of probe aInhba, primary screen, biochemical, small-molecule microarray, 635/667 nm fluorescence (AID 1148); details: higher = more signal;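 further: score merges 667nm spot fluorescence with signal-to-noise for antibody binding to printed compounds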
[8] = biological target: Torsin-1A (Homo sapiens) (UniProt O14656); test: torsin A binders from cell lysate, primary screen, small-molecule microarray, wild-type, 635/667 nm (AID 1149); details: COS7 hTOR1A-WT lysate, 635 nm fluorescence, higher = more signal
[9] = biological target: Torsin-1A (Homo sapiens) (UniProt O14656); test: small-molecule binders of mutant TOR1A in lysate, primary screen, cell lysate, small-molecule microarray, COS7 lysate, 635/667 nm fluorescence (AID 1150); details: COS7 hTOR1A mutant lysate, 635 nm fluorescence, higher = more signal;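 further: score pools 667 nm emission and signal to noise measuring lysate protein binding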
[10] = test system: Sonic hedgehog protein (Shh); test: small-molecule binders of Shh protein, primary screen, biochemical, small-molecule microarray, 635/667 nm fluorescence (AID 1151); details: small-molecule microarray binding, 635 nm fluorescence; higher = more signal;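 further: Shh protein binding to compounds spotted on small-molecule microarray slides; score combines spot fluorescence intensity with signal-to-noise across triplicate slides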
[11] = E. coli DRC41 culture turbidity changes, primary screen, E. coli filamentation inducer project, strain DRC41, OD650, 48 h (AID 1152);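 further: E. coli MC1000 strain DRC41 lacking acrAB efflux pump and sulA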; details: E. coli DRC41 (acrAB sulA), higher = more signal, called active from +8 up or from −8 down
[12] = small-molecule binders of probe aLefty1, primary screen, biochemical, small-molecule microarray, 635/667 nm fluorescence (AID 1153); details: higher = more signal;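 further: score merges spot fluorescence with signal-to-noise ratio from the scanned slide images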
[13] = PSAC antagonists in infected red cells, primary screen, cell-based, P. falciparum Indochina, OD700, 1 h (AID 1154); details: P. falciparum Indochina infected RBC osmotic lysis, higher = more signal, called active from +8 up or from −8 down
[14] = PSAC antagonists in infected red cells, primary screen, cell-based, P. falciparum Indochina, OD700, 2 h (AID 1155);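 further: lysis reports solute entry through the parasite surface anion channel PSAC; channel blockers reduce lysis of infected cells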; details: P. falciparum Indochina infected erythrocytes, osmotic lysis OD700; higher = more signal, called active from +8 up or from −8 down
[15] = osmotic lysis modulators in infected erythrocytes, primary screen, PSAC antagonist project, cell-based, P. falciparum Indochina, OD700, 3 h (AID 1156); details: higher = more signal, called active from +8 up or from −8 down
[16] = PSAC antagonists in infected red cells, primary screen, cell-based, P. falciparum Indochina, OD700, 18 h (AID 1157); details: P. falciparum Indochina infected erythrocytes, osmotic lysis OD700, 18 h; higher = more signal, called active from +8 up or from −8 down
[17] = modulators of S6 phosphorylation in cells, primary screen, cell-based, A549, cytoblot, luminescence, serum-stimulated (AID 1158); details: A549 phospho-S6 cytoblot, 5 h, higher = more signal;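 further: serum-stimulated A549 lung adenocarcinoma cells; signal is phosphorylated S6 detected by cytoblot immunostaining with HRP secondary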
[18] = biological target: NADPH oxidase 2 (Homo sapiens) (UniProt P04839); test: NOX2-dependent H2O2 signal modulators, primary screen, NOX inhibitor project, cell-based, HEK293-NOX2, PMA-stimulated, Amplex Red fluorescence (AID 1159); details: 45 min, higher = more signal, called active from +8 up or from −8 down; further: test concentration not given here
[19] = biological target: NADPH oxidase 4 (Homo sapiens) (UniProt Q9NPH5); test: NOX4-dependent H2O2 signal modulators, primary screen, NOX inhibitor project, cell-based, HEK293-NOX4, tetracycline-induced, Amplex Red fluorescence (AID 1160); details: 45 min, higher = more signal, called active from +8 up or from −8 down
[20] = biological target: NADPH oxidase 5 (Homo sapiens) (UniProt Q96PH1); test: NOX5-dependent H2O2 signal modulators, primary screen, NOX inhibitor project, cell-based, HEK293-NOX5, Amplex Red fluorescence (AID 1161); details: HEK293-NOX5, ionomycin, 45 min, higher = more signal
NADPH oxidase 5 (Homo sapiens), sequence (Q96PH1 whole entry, looked up): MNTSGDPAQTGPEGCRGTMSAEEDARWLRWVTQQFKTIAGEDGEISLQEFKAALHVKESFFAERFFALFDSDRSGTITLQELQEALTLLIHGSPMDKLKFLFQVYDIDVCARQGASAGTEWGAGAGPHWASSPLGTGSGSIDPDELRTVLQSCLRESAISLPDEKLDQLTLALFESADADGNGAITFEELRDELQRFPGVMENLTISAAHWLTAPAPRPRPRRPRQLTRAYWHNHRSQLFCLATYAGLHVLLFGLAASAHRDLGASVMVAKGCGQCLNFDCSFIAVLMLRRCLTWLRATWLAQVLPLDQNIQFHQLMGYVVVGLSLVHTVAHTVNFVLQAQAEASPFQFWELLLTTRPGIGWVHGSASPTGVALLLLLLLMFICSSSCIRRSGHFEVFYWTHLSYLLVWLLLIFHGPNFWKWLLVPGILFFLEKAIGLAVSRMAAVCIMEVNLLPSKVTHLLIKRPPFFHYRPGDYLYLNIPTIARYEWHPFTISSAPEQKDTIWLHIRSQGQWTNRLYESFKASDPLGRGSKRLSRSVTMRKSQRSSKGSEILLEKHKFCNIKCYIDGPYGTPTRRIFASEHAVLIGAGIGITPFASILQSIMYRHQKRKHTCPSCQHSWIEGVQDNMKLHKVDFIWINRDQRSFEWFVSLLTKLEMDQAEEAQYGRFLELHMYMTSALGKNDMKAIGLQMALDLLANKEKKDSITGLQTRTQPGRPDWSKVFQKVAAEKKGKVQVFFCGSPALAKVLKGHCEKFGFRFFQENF

Torsin-1A (Homo sapiens), sequence (O14656 whole entry, looked up): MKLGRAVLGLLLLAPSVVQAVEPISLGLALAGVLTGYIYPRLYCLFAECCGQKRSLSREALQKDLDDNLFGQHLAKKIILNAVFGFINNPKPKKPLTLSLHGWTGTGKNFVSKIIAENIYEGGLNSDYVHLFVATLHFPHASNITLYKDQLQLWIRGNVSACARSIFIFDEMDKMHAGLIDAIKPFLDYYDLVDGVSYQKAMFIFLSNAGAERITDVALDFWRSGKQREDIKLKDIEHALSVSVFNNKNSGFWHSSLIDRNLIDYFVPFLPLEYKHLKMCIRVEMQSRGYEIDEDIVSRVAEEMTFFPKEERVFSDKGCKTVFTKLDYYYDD
Streptavidin (Streptomyces avidinii), sequence (P22629 whole entry, looked up): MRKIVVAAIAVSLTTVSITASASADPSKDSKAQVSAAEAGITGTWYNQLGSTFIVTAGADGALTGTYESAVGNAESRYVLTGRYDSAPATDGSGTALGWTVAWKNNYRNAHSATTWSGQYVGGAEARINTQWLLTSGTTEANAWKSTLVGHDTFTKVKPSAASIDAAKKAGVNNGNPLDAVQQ
NADPH oxidase 2 (Homo sapiens), sequence (P04839 whole entry, looked up): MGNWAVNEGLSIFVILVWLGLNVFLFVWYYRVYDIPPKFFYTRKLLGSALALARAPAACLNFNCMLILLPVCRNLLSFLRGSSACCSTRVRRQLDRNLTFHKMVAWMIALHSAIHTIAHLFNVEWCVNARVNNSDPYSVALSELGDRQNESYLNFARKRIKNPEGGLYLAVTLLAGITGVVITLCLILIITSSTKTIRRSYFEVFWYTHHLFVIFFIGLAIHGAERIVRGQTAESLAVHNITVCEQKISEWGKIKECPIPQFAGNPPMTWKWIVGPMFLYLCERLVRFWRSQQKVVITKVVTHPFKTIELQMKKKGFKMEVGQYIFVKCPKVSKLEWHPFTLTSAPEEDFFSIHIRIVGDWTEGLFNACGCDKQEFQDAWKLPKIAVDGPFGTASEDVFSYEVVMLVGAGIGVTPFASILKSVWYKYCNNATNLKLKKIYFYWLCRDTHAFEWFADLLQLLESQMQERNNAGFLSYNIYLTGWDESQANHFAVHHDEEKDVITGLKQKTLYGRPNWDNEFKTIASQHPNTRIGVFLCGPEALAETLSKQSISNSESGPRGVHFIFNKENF
NADPH oxidase 4 (Homo sapiens), sequence (Q9NPH5 whole entry, looked up): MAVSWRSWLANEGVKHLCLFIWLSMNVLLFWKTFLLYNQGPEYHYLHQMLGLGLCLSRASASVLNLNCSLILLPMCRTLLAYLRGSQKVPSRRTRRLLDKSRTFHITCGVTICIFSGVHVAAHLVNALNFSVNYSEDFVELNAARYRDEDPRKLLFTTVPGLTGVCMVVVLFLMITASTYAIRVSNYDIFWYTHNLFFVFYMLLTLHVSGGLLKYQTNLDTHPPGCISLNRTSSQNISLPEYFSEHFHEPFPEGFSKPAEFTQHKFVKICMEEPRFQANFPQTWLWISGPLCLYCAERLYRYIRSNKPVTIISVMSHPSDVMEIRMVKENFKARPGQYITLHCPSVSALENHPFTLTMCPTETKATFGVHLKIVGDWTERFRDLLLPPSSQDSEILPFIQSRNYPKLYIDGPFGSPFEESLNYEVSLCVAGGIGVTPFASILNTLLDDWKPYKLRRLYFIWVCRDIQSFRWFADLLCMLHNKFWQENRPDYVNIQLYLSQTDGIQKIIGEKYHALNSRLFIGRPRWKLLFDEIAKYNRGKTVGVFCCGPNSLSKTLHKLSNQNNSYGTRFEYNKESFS

SMILES	composite z-score [1]	z-score [2]	z-score [3]	z-score [4]	z-score [5]	composite z-score [6]	composite z-score [7]	composite z-score [8]	composite z-score [9]	composite z-score [10]	z-score [11]	composite z-score [12]	z-score [13]	z-score [14]	z-score [15]	z-score [16]	z-score [17]	z-score [18]	z-score [19]	z-score [20]
CC(=O)NCCCC[C@@H]1NC(=O)[C@@H]2C[C@H](C(=O)NCCCCCCNC(=O)CS)[C@H](c3cccc(OCCO)c3)N2C1=O	0.611	0.206 (inactive)	-1.05 (inactive)	0.135 (inactive)	-0.67 (inactive)	-0.088	-0.179	0.442	0.669	1.63	-0.493 (inactive)	-0.0334	3.47 (inactive)	0.642 (inactive)	0.0299 (inactive)	0.351 (inactive)	0.468	1.55 (inactive)	0.157 (inactive)	0.303
CCOC(=O)[C@H]1C/C=C/C[C@H](C(=O)OCC)C(=O)O[C@H]2[C@@H](OC)O[C@H](CO)[C@@H](OC(=O)Nc3ccc(C#N)cc3)[C@@H]2OC1=O	0.121	-6.66 (inactive)	-2.89 (inactive)	-1.29 (inactive)	-1.66 (inactive)	-0.576	-0.128	0.392	1.08	0.673	3.06 (inactive)	-0.364	12.3 (active)	2.33 (inactive)	-0.906 (inactive)	1.13 (inactive)	2.47	-0.311 (inactive)	0.2 (inactive)	1.4
COc1ccc(CCNC(=O)[C@@H]2c3ccccc3C(=O)N(C3Cc4ccccc4C3)[C@H]2c2ccc(CO)cc2)cc1	-0.062	-0.221 (inactive)	-0.17 (inactive)	-0.0888 (inactive)	-1.01 (inactive)	-0.217	-0.0448	0.0114	0.067	0.13	-0.483 (inactive)	-0.0544	6.43 (inactive)	0.65 (inactive)	0.474 (inactive)	0.183 (inactive)	-0.484	-3.31 (inactive)	-0.185 (inactive)	-3.47
CCOc1cc(C(O)C2C=CC3C(=O)N(c4ccccc4)C(=O)C3N2Nc2ccccc2)ccc1O (stereo not given)	-0.206	0.318 (inactive)	-0.802 (inactive)	2.15 (inactive)	0.838 (inactive)	0.0572	-0.128	-0.577	1.66	-0.14	-0.39 (inactive)	-0.103	6.39 (inactive)	1.31 (inactive)	-0.343 (inactive)	0.949 (inactive)	-0.883	-1.19 (inactive)	-1.37 (inactive)	-2.34
CCCCCN1CC=CC23O[C@@H]4/C=C\CCCOC(=O)C4[C@H]2C(=O)N(C(CO)C(C)C)[C@@H]3C1=O (stereo not given in full)	0.175	-0.0623 (inactive)	-1.6 (inactive)	-0.899 (inactive)	0.373 (inactive)	-0.739	-0.128	-0.731	-0.436	0.976	1.52 (inactive)	-0.113	0.724 (inactive)	0.264 (inactive)	0.29 (inactive)	0.0866 (inactive)	0.0595	1.59 (inactive)	0.481 (inactive)	2.17
O=C1OCCC=C[C@H]2OC34C=CCN(CCN5CCOCC5)C(=O)[C@H]3N(CCCCCCO)C(=O)[C@@H]4C12 (stereo not given in full)	-0.0312	0.18 (inactive)	-0.134 (inactive)	1.55 (inactive)	0.0231 (inactive)	-0.393	-0.179	0.811	-0.839	0.65	0.36 (inactive)	-0.286	0.683 (inactive)	0.539 (inactive)	0.835 (inactive)	0.353 (inactive)	-0.156	0.658 (inactive)	-0.289 (inactive)	1.67
C=CCN(Cc1ccccc1)C(=O)C(c1cccs1)N(CCOCCO)C(=O)/C=C\C(=O)O (stereo not given)	-1.17	-0.247 (inactive)	-1.93 (inactive)	-1.58 (inactive)	-0.949 (inactive)	-1.28	-0.34	-3.64	-3.08	-0.933	2.73 (inactive)	-0.191	2.39 (inactive)	-0.398 (inactive)	0.213 (inactive)	-0.281 (inactive)	3.21	-0.00856 (inactive)	-0.515 (inactive)	-0.659
COCCOC(=O)N1C(=O)[C@@]2(c3cc(C#Cc4ccc(OC)cc4)ccc31)[C@H](C(=O)N1CCCCCCC1)[C@H]1C(=O)O[C@H](c3ccccc3)[C@H](c3ccccc3)N1[C@@H]2c1ccc(OCCO)cc1	0.812	-4.68 (inactive)	-1.97 (inactive)	0.0857 (inactive)	-0.66 (inactive)	1.67	1.82	1.12	1.06	2.15	2.43 (inactive)	2.36	7.28 (inactive)	1.09 (inactive)	0.478 (inactive)	0.442 (inactive)	1.93	0.453 (inactive)	0.266 (inactive)	-0.169
CN(C)CCCNC(=O)[C@@]1(C)c2ccccc2C(=O)N(Cc2cc(F)cc(C(F)(F)F)c2)[C@H]1c1ccc(CO)cc1	-0.569	-1.69 (inactive)	1.25 (inactive)	-0.0888 (inactive)	0.506 (inactive)	-0.432	-0.179	-1.2	0.301	-0.335	-0.0995 (inactive)	0.0391	2.41 (inactive)	0.159 (inactive)	1.32 (inactive)	-0.0617 (inactive)	-0.0103	-0.655 (inactive)	0.835 (inactive)	0.463
COc1ccc([Si](C)(C)[C@H]2[C@H](CC(=O)N3CCC[C@H]3CO)O[C@@]3(C(=O)N(Cc4cccc(N5C(=O)c6cccc7cccc5c67)c4)c4ccccc43)[C@@H]2C)cc1	1.08	-3.59 (inactive)	0.346 (inactive)	1.46 (inactive)	1.16 (inactive)	0.309	0.392	0.84	0.836	2.21	-0.577 (inactive)	0.302	7.61 (inactive)	0.753 (inactive)	0.442 (inactive)	0.623 (inactive)	-0.366	1.35 (inactive)	-0.292 (inactive)	4.06
O=C1O[C@H](c2ccccc2)[C@H](c2ccccc2)N2[C@H]1[C@@H](C(=O)O)[C@]1(C(=O)Nc3ccc(C#CCCO)cc31)[C@H]2c1ccc(O)cc1	-0.0604	-1.04 (inactive)	0.301 (inactive)	-1.28 (inactive)	-1.37 (inactive)	-0.668	0.161	0.309	0.499	0.0441	1.4 (inactive)	0.334	1.43 (inactive)	0.4 (inactive)	0.735 (inactive)	0.531 (inactive)	0.282	-0.185 (inactive)	-0.455 (inactive)	0.157
CC(C)(C)OC(=O)CC[C@@]1(C(=O)NCC(O)CO)N=C(c2ccc(OCCCO)cc2)O[C@@H]1c1ccccc1N=[N+]=[N-] (stereo not given in full)	0.849	-0.371 (inactive)	-1.18 (inactive)	-0.183 (inactive)	-0.173 (inactive)	1.85	0.289	1.45	1.76	0.146	1.99 (inactive)	0.379	31.9 (active)	28.4 (active)	3.82 (inactive)	7.71 (inactive)	0.123	-2.77 (inactive)	1.03 (inactive)	-1.85
O=C(C1N=C(c2ccc(OCCCO)cc2)N(c2ccccc2)O1)N1CCOCC1 (stereo not given)	0.427	-3.19 (inactive)	-0.59 (inactive)	0.185 (inactive)	-0.472 (inactive)	0.637	0.0947	0.652	0.219	0.476	1.72 (inactive)	0.0721	24.4 (active)	4.44 (inactive)	-0.593 (inactive)	-0.121 (inactive)	1.75	-3.16 (inactive)	-0.258 (inactive)	-0.432
COc1ccc([Si](C)(C)[C@@H]2[C@@H](CC(=O)N3Cc4ccccc4C[C@H]3CO)O[C@]3(C(=O)N(C)c4c(Br)cc(C)cc43)[C@H]2C)cc1	0.251	-5.91 (inactive)	-1.41 (inactive)	6.12 (inactive)	0.0739 (inactive)	0.813	-0.0645	1.01	1.19	2.14	0.0945 (inactive)	0.297	9.71 (active)	2.3 (inactive)	0.392 (inactive)	1.9 (inactive)	2.09	0.0136 (inactive)	0.0254 (inactive)	-0.0526
O=C1O[C@H](c2ccccc2)[C@H](c2ccccc2)N2[C@H]1[C@@H](C(=O)N1CCN(c3ncccn3)CC1)[C@]1(C(=O)Nc3ccc(C#CC4=CCCCC4)cc31)[C@H]2c1ccc(O)cc1	-0.019	-2.01 (inactive)	-0.134 (inactive)	0.155 (inactive)	-0.196 (inactive)	1.08	-0.0448	0.268	0.839	1.13	0.635 (inactive)	0.396	0.706 (inactive)	0.574 (inactive)	-0.313 (inactive)	1.01 (inactive)	0.538	0.852 (inactive)	0.537 (inactive)	0.837
